KB-3-1 cytotox – kills parental KB-3-1 adenocarcinoma cells; KB-3-1 viability, CellTiter-Glo ATP luminescence, 72 h; hit rate 1.4% among 400,000; Potency, µM (top dose mostly 46.1 µM), actives largely listed as cytotoxic; note: % is set by controls: 0 for no effect and ±100 for the full control effect; nearly all actives have a fitted effect of over 60% in size
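Using CellTiter-Glo luminescence, growth of non-resistant KB-3-1 adenocarcinoma cells is assessed 72 h after pin-tool compound addition at 37 °C. Normalized responses across the concentration series yield fitted curves.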
SW480 rerep – induces DNA re-replication in SW480 colon adenocarcinoma cells; Potency, µM (series often up to 46.1 µM), inactives show at the highest dose re-replication activation, usual class: activators; hit rate 1.8% among 340,000; SW480 DNA re-replication, Hoechst DNA content imaging, 48 h; note: % of control where 0% means no effect; nearly all actives have a fitted effect of over 55% in size
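Quantitative HTS format with DMSO vehicle controls; 48 hr drug incubation at 37 C, then 40 min Hoechst staining and scanning imager measurement at 405 nm excitation.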
HT1080 IDH1KD tx – HT-1080 IDH1 knockdown cell toxicity (counter line); AID 686971; HT-1080 IDH1 knockdown viability, ATP luminescence, 48 h; Potency, µM (series often up to 46.1 µM), for inactives: at the highest dose activity, negative = toxicity, actives largely listed as cytotoxic; hit rate 2% among 360,000;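 note: 0% = DMSO wells and -100% = cell-free medium wells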
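Luminescent ATP read-out (CellTiter-Glo, 10 min at room temperature) after 48 h compound exposure at 37 °C gave viability of IDH1-knockdown HT-1080 cells. Activity was normalised to DMSO and cell-free wells, then fitted as concentration-response curves.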
HT1080-NT tox – kills 2HG-producing HT-1080-NT fibrosarcoma cells | Potency, µM (top dose mostly 46.1 µM), for the others: at the top dose activity, negative = less viability, most hits filed as cytotoxic | hit rate 1.6% among 360,000 | AID 686970 | HT-1080-NT fibrosarcoma viability, CellTiter-Glo ATP luminescence, 48 h;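 note: NT is the 2HG producing partner of a matched IDH1 knockdown line; 0% = DMSO-treated cells and -100% = media-only wells without cells; nearly all actives have a fitted effect of over 55% in size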
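Viability by CellTiter-Glo luminescence after 48 h compound exposure at 37C of HT-1080-NT cells (750/well, RPMI, 5% FBS). % activity scaled between DMSO wells and medium-only wells, then curve-fitted and categorized by curve class.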
KB-V1 MDR tox – KB-V1 MDR subline cytotoxicity; AID 1347076; Potency, µM (series often up to 46.1 µM), most hits filed as cytotoxic; KB-V1 MDR cells viability, CellTiter-Glo, 72 h; hit rate 3.4% among 400,000; note: % is set by controls: 0 for no effect and ±100 for the full control effect; nearly all actives have a fitted effect of over 60% in size
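Drug-selected KB-V1 cells, grown in DMEM lacking phenol red with 10% FBS, receive compound titrations; after three days at 37 degrees C, surviving cell ATP is quantified by CellTiter-Glo luminescence and responses normalized and curve-fitted.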
MCF10A rereplic – induces DNA re-replication in MCF 10a normal breast cells; Potency, µM (titrated, usually from 46.1 µM), inactives show at the top dose activity, positive = re-replication, most hits filed as activators; AID 624296; hit rate 2.9% among 350,000; MCF 10A DNA re-replication, Hoechst nuclear intensity, 48 h; note: % of control where 0% means no effect; nearly all actives have a fitted effect of over 50% in size
* marks the source's active call; other numbers are inactive results; i = inactive; ? = inconclusive; / = not tested or not shown; [ ] = remark or other dose. A selection: hits, their analogues and other compounds. The true share with any hit is near 7.9%. Calls come from the whole dose curve; as a rule, active = well fitted curve in the direction sought with a large enough effect; inconclusive = small, poorly fitted or top-dose-only effect, or another doubt; inactive = no such curve, though single readings can be large; an effect the other way counts as inactive or inconclusive. Potency is the fitted concentration of half-maximal effect.

SMILES	KB-3-1 cytotox	SW480 rerep	HT1080 IDH1KD tx	HT1080-NT tox	KB-V1 MDR tox	MCF10A rereplic
Oc1cccc2ccc(/C=C/c3c(F)cccc3Cl)nc12	?	18.4µM*	?	-11.4%	i	27.4%
O=C1CC(C(=O)N(CC2CCCO2)C(C(=O)NC2CCCCC2)c2ccncc2)CS1 (stereo not given)	i	5.4%	-4.5%	2.4%	i	7.7%
Cc1c(C(=O)Nc2ccc(S(=O)(=O)Nc3ncccn3)cc2)oc2ccc(F)cc12	/	2.3%	0.0%	-0.8%	/	11.3%
COc1ccccc1-c1cc2nc(-c3ccccc3)cc(N3CCN(C(=O)c4ccoc4)CC3)n2n1	?	/	-26.7%	-10.8%	9.2µM*	/
N=c1c2c(n(Cc3ccc(F)cc3)c3c1CCC3)CCC2	i	-3.9%	10µM*	7.08µM*	i	-3.0%
COCCCNC(=O)C(=O)Nc1ccc2c(c1)N(S(=O)(=O)c1cccs1)CCC2	1.16µM*	1.03µM*	2.31µM*	?	1.03µM*	1.3µM*
Cc1cc(C)c(/C=C(\C#N)S(=O)(=O)c2ccccc2)[nH]1	i	0.0%	-11.2%	1.0%	?	18.4µM*
CCC(=O)N1CCN(c2ccc(NC(=O)c3ccc(Br)o3)cc2)CC1	i	20.6µM*	-13.2%	-3.6%	i	2.6%
CCOC(=O)C1(Cc2cccc(OC)c2)CCN(Cc2ccccc2OC)CC1	i	-1.0%	?	?	?	5.9%
COc1ccc(OCC(=O)Nc2cc(-c3cccc(Cl)c3)nn2-c2ccccc2)cc1	i	/	/	/	i	/
COc1ccc(NC(=O)CSc2nc3ccccc3nc2N2CCCC2)cc1Cl	i	9.5%	1.7%	5.3%	i	23.1µM*
COc1ccc(C)cc1NC(=O)Nc1nnc(N2CCCCC2)s1	i	/	/	/	i	/
Cc1ccc(NC(=O)c2cc(C)n(-c3ccccc3)c2C)cc1	i	3.0%	?	?	i	3.26µM*
COc1ccc(NC(=O)CN2C(=O)C(C)Oc3ccccc32)c(OC)c1 (stereo not given)	i	-15.3%	-25.1%	7.9%	16.4µM*	1.2%
Cc1ccc(-c2nnc(CSc3nnc(COc4ccccc4)n3-c3ccc(C)cc3)o2)cc1	i	?	-12.2%	-0.7%	?	23.1µM*
CO/N=C/c1ccc(N2CCN(C(=O)c3ccc(C)cc3)CC2)c([N+](=O)[O-])c1	?	1.4%	-10.9%	4.0%	9.2µM*	18.9%
CC(C)(CO)NCC(O)COc1ccc2c(c1)CCC2 (stereo not given)	i	-0.7%	14.1%	-1.7%	i	4.8%
O=C1C2C3c4ccccc4C(Br)(c4ccccc43)C2C(=O)N1c1ccccc1O (stereo not given)	i	18.4µM*	12.4%	5.8%	i	-6.9%
Cn1nnnc1Sc1ncnc2scc(-c3ccc(-c4ccccc4)cc3)c12	14.6µM*	?	/	/	?	8.2µM*
C[C@H](CO)N1C[C@H](C)[C@@H](CN(C)S(=O)(=O)c2cccs2)Oc2c(NS(=O)(=O)c3ccc(F)cc3)cccc2C1=O	i	7.2%[9.22 µM]	0.1%	-1.7%	i	17.9%
COc1ccc(OC)c(CCNC(=O)c2c(C)nn(-c3ccc(F)cc3)c2-n2cccc2)c1	?	/	/	/	11.6µM*	/
O=C(Nc1nnc(-c2ccncc2)s1)Nc1ccc(Cl)cc1F	i	/	/	/	i	/
O=C(Nc1cccc2ncccc12)c1ccc([N+](=O)[O-])o1	i	1.46µM*	14.6µM*	16.4µM*	?	4.61µM*
O=C(Nc1ccc2ccccc2c1)Nc1nnc(-c2ccccc2Cl)s1	i	/	/	/	i	/
O=C(O)COc1ccc(/C=C/c2nc3ccc([N+](=O)[O-])cc3s2)cc1	i	8.3%	5.9%	?	i	11.6µM*
COc1cc(-c2noc(C)c2C(=O)NCCc2c[nH]c3ccccc23)cc(OC)c1OC	i	-4.2%	-12.7%	-1.4%	?	?
